These results are taken from PubChem BioAssay (NCATS).

The nature of assay [1]: qHTS profiling of the MIPE4 collection as inhibitors of Plasmodium falciparum (3D7) proliferation (AID 743344).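 Also: scaled between DMSO vehicle wells and 0.29 µM artemisinin as full inhibition.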 The note with it: P. falciparum 3D7 in erythrocytes, SYBR Green DNA fluorescence, 72 h; at 28.5 µM unless noted. Summed up:
(§1)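 Parasite DNA was quantified by SYBR Green I fluorescence (ex 485, em 535 nm) after overnight lysis in saponin/Triton buffer at room temperature. Cultures at 0.3% parasitemia and 2.5% hematocrit were first exposed to compound for 72 h at 37 C; signals were normalised to artemisinin (0.29 uM) and vehicle wells.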
On the technique in general: Quantitative high-throughput screening tests each substance at several concentrations.

Assay [2] can be described thus: qHTS profiling of the MIPE4 collection as inhibitors of Plasmodium falciparum (DD2) proliferation (AID 743345). The conditions noted are these: P. falciparum Dd2 in erythrocytes, SYBR Green DNA, 72 h; at 28.5 µM unless noted. In outline:
as §1

Assay [3] can be described thus: qHTS profiling of the MIPE4 collection as inhibitors of Plasmodium falciparum (DD2) proliferation (Rep 2) (AID 743346). The note with it: P. falciparum Dd2 in erythrocytes, SYBR Green DNA, 72 h; at 28.5 µM unless noted. In outline:
as §1

The nature of assay [4]: qHTS profiling of the MIPE4 collection as inhibitors of Plasmodium falciparum (HB3) proliferation (AID 743347).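 Also: plate controls were DMSO vehicle wells for no effect and artemisinin wells for full effect.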 The note with it: P. falciparum HB3 in erythrocytes, SYBR Green DNA, 72 h; at 28.5 µM unless noted. In outline:
as §1

Each structure is given as a SMILES string.

For the compound `CC(C)(N)c1ccc(-c2nc3ccccc3nc2-c2ccccc2)cc1`, the parasite growth, % of DMSO control in assay [1] came to 21.6%. Besides, the parasite growth remaining, % of DMSO control (lower = more inhibition) in assay [2] was determined as 18.1%. This compound came in with a parasite growth, % of control (lower = inhibition) in assay [3] of 26.5%. Besides, the growth, % of control in assay [4] amounted to 18.5%.

Turning to `Oc1cc(-c2nc(-c3ccccc3)[nH]c2-c2ccncc2)ccc1Cl`, in assay [1], the parasite growth, % of DMSO control came out at 5.77%. Also, the parasite growth remaining, % of DMSO control (lower = more inhibition) in assay [2] was determined as 9.67%. The compound further registered a parasite growth, % of control (lower = inhibition) in assay [3] of 8.42%. This compound came in with a growth, % of control in assay [4] of 3.61%.

The compound `Cc1ccc([N+](=O)[O-])cc1S(=O)(=O)N(C)N=Cc1cnc2ccc(Br)cn12` displayed a parasite growth, % of DMSO control in assay [1] of 5.89%. Further, the parasite growth remaining, % of DMSO control (lower = more inhibition) in assay [2] amounted to 11.3%. The compound also displayed a parasite growth, % of control (lower = inhibition) in assay [3] of 20.1%. For the same compound, the growth, % of control in assay [4] is 3.45%.

In turn, `O=C(O)[C@H](CC(=O)N1C[C@@H]2CCCC[C@H]2C1)Cc1ccccc1` came in with a parasite growth, % of DMSO control in assay [1] of 71.6%. The parasite growth remaining, % of DMSO control (lower = more inhibition) in assay [2] turned out to be 103%. The compound also had a growth, % of control in assay [4] of 57.9%.

For the compound `CN(C)CC(=O)N1CCC(c2ccc(NC(=O)c3ncc(C#N)[nH]3)c(C3=CCCCC3)c2)CC1`, the parasite growth, % of DMSO control in assay [1] turned out to be 12.3%. Besides, the parasite growth remaining, % of DMSO control (lower = more inhibition) in assay [2] was found to be 16.6%. This compound came in with a parasite growth, % of control (lower = inhibition) in assay [3] of 12.3%. The growth, % of control in assay [4] came out at 9.47%.

`CS[C@H]1SC[C@@H]2C(=O)N(C)[C@H](C(C)C)C(=O)OC[C@H](NC(=O)c3cnc4ccccc4n3)C(=O)N[C@H](C)C(=O)N(C)[C@@H]1C(=O)N(C)[C@H](C(C)C)C(=O)OC[C@H](NC(=O)c1cnc3ccccc3n1)C(=O)N[C@H](C)C(=O)N2C` displayed a parasite growth, % of DMSO control in assay [1] of 7.68%. Further, the parasite growth remaining, % of DMSO control (lower = more inhibition) in assay [2] worked out at 5.94%. In addition, in assay [4], the growth, % of control was determined as 10.7%.

Regarding `C=CC(=O)Nc1cccc(Nc2nc(NC3CCC(N(C)C)CC3)nc3c2ncn3C(C)C)c1` (stereo not given), the parasite growth, % of DMSO control in assay [1] is 10.5%. Moreover, the parasite growth remaining, % of DMSO control (lower = more inhibition) in assay [2] came to 15.3%. In assay [4], this compound returned a growth, % of control of 4.69%.

Compound `CC(=O)O[C@]1(C(C)=O)CC[C@H]2[C@@H]3C=C(C)C4=CC(=O)CC[C@]4(C)[C@@H]3CC[C@@]21C` had a parasite growth, % of DMSO control in assay [1] of 23.2%. Moreover, the parasite growth remaining, % of DMSO control (lower = more inhibition) in assay [2] turned out to be 73.4%. The growth, % of control in assay [4] worked out at 10.6%.

Take `C=C1CCC2[C@](C)(CO)C(O)CC[C@]2(C)C1CC=C1C(=O)OCC1O` (stereo not given in full): the parasite growth, % of DMSO control in assay [1] worked out at 94.9% [at 57.5 µM]. Besides, the parasite growth remaining, % of DMSO control (lower = more inhibition) in assay [2] amounted to 85.2% [at 57.5 µM]. The parasite growth, % of control (lower = inhibition) in assay [3] turned out to be 92.9% [at 57.5 µM]. This compound gave a growth, % of control in assay [4] of 46.9% [at 57.5 µM].

`C[C@@H]1CC[C@@]2(OC1)OC1CC3C4CC=C5CC(O)CCC5(C)C4CCC3(C)C1[C@@H]2C` (stereo not given in full) displayed a parasite growth, % of DMSO control in assay [1] of 94.4%. Moreover, the parasite growth remaining, % of DMSO control (lower = more inhibition) in assay [2] amounted to 97.8%. In assay [3], this compound came in with a parasite growth, % of control (lower = inhibition) of 64.4%. The compound also returned a growth, % of control in assay [4] of 99.7%.

In the case of `CCOC(=O)C1=C(C)NC(=S)NC1c1cccc(O)c1` (stereo not given), the parasite growth, % of DMSO control in assay [1] stood at 90.7%. The parasite growth remaining, % of DMSO control (lower = more inhibition) in assay [2] was 93.6%. Besides, in assay [4], the growth, % of control was determined as 39%.

For the compound `O=C(O)C=Cc1ccc(Cn2ccnc2)cc1`, the parasite growth, % of DMSO control in assay [1] worked out at 90.5%. Further, the parasite growth remaining, % of DMSO control (lower = more inhibition) in assay [2] came to 100%. The compound also displayed a parasite growth, % of control (lower = inhibition) in assay [3] of 96.2%. In assay [4], this compound showed a growth, % of control of 95.1%.

`OCCN1C[C@H](O)[C@@H](O)[C@H](O)[C@@H]1CO`: in assay [1], the parasite growth, % of DMSO control came out at 96.1%. For the same compound, the parasite growth remaining, % of DMSO control (lower = more inhibition) in assay [2] turned out to be 131%. This compound also yielded a parasite growth, % of control (lower = inhibition) in assay [3] of 85.5%. The compound also yielded a growth, % of control in assay [4] of 97.8%.

`C[C@H]1COc2c(N3CCN(C)CC3)c(F)cc3c(=O)c(C(=O)O)cn1c23` gave a parasite growth, % of DMSO control in assay [1] of 49.9%. Also, the parasite growth remaining, % of DMSO control (lower = more inhibition) in assay [2] is 69.9%. The same compound had a growth, % of control in assay [4] of 60.4%.

As to `CC(=O)ON=C1C(c2c(O)[nH]c3cc(Br)ccc23)=Nc2ccccc21`, in assay [1], the parasite growth, % of DMSO control turned out to be 2.37%. Besides, the parasite growth remaining, % of DMSO control (lower = more inhibition) in assay [2] was 6.76%. Besides, the growth, % of control in assay [4] was 2.46%.

`Cc1cnc(Nc2ccc(N3CCN(C)CC3)cc2)nc1Nc1cccc(S(=O)(=O)NC(C)(C)C)c1` returned a parasite growth, % of DMSO control in assay [1] of 5.3%. Moreover, the parasite growth remaining, % of DMSO control (lower = more inhibition) in assay [2] is 8.81%. Besides, the growth, % of control in assay [4] is 3.11%.

Compound `CC(C)c1cc(C(C)C)c(CC(=O)NS(=O)(=O)Oc2c(C(C)C)cccc2C(C)C)c(C(C)C)c1` showed a parasite growth, % of DMSO control in assay [1] of 82.5%. For the same compound, the parasite growth remaining, % of DMSO control (lower = more inhibition) in assay [2] was determined as 89.6%. Moreover, the growth, % of control in assay [4] was determined as 89.6%.

For `COc1cc2c(cc1O)CCC1C2CC[C@@]2(C)C1CC[C@@H]2O` (stereo not given in full), the parasite growth, % of DMSO control in assay [1] was found to be 79.6%. In addition, in assay [2], the parasite growth remaining, % of DMSO control (lower = more inhibition) turned out to be 94.6%. The same compound came in with a growth, % of control in assay [4] of 59.7%.

As to `COc1cccc2c1C(=O)c1c(O)c3c(c(O)c1C2=O)C[C@@](O)(C(=O)CO)C[C@@H]3O[C@H]1C[C@H](N)[C@@H](O)[C@H](C)O1`, the parasite growth, % of DMSO control in assay [1] was 3.7%. In addition, the parasite growth remaining, % of DMSO control (lower = more inhibition) in assay [2] came out at 4.88%. Moreover, the parasite growth, % of control (lower = inhibition) in assay [3] was determined as 4.28%. The same compound had a growth, % of control in assay [4] of 2.54%.

In turn, `CC(C)C[C@H](NC(=O)[C@@H](NC(=O)c1cccc(-c2ccccc2)n1)[C@@H](C)O)B(O)O` gave a parasite growth, % of DMSO control in assay [1] of 4.97%. The parasite growth remaining, % of DMSO control (lower = more inhibition) in assay [2] turned out to be 8.79%. For the same compound, the parasite growth, % of control (lower = inhibition) in assay [3] was 7.67%. The growth, % of control in assay [4] turned out to be 3.76%.

On to `Cc1cnn(C)c1C(=O)Nc1cc(Nc2ccc3c(C=Cc4ccccn4)n[nH]c3c2)ccc1F`, for which the parasite growth, % of DMSO control in assay [1] came to 4.63%. Further, the parasite growth remaining, % of DMSO control (lower = more inhibition) in assay [2] came to 12.8%. Further, the growth, % of control in assay [4] was 6.36%.

For the compound `CC(=O)[C@]1(O)Cc2c(O)c3c(c(O)c2[C@@H](O[C@H]2C[C@H](N)[C@@H](O)[C@H](C)O2)C1)C(=O)c1ccccc1C3=O`, in assay [1], the parasite growth, % of DMSO control turned out to be 27.7%. Also, the parasite growth remaining, % of DMSO control (lower = more inhibition) in assay [2] turned out to be 46.3%. For the same compound, the parasite growth, % of control (lower = inhibition) in assay [3] came out at 49%. Further, the growth, % of control in assay [4] was found to be 11.5%.

As to `Cc1ccc(-n2[nH]c(C)c(N=Nc3cccc(-c4cccc(C(=O)O)c4)c3O)c2=O)cc1C`, in assay [1], the parasite growth, % of DMSO control was determined as 57%. In addition, in assay [2], the parasite growth remaining, % of DMSO control (lower = more inhibition) came to 92.5%. The compound also gave a growth, % of control in assay [4] of 72.9%.

Take `N#CNC(=NCCCCCCOc1ccc(Cl)cc1)Nc1ccncc1`: the parasite growth, % of DMSO control in assay [1] came to 12.1%. Further, in assay [2], the parasite growth remaining, % of DMSO control (lower = more inhibition) is 35.9%. For the same compound, in assay [3], the parasite growth, % of control (lower = inhibition) is 28%. In assay [4], this compound returned a growth, % of control of 3.38%.

With `CC(=O)N1CCN(c2ccc(OCc3nn(C)c(C)c3-c3cccc4c(CCCOc5cccc6ccccc56)c(C(=O)O)n(Cc5cccnc5)c34)cc2)CC1`, the parasite growth, % of DMSO control in assay [1] stood at 5.7%. Further, in assay [2], the parasite growth remaining, % of DMSO control (lower = more inhibition) was 9.41%. The compound further gave a growth, % of control in assay [4] of 2.86%.

The compound `CC(=O)OCC(=O)[C@@]1(O)CC[C@H]2[C@@H]3CCC4=CC(=O)CC[C@]4(C)[C@@H]3C(=O)C[C@@]21C` had a parasite growth, % of DMSO control in assay [1] of 68.4%. Also, the parasite growth remaining, % of DMSO control (lower = more inhibition) in assay [2] amounted to 93.2%. In assay [4], the growth, % of control is 96.5%.
